High-throughput results from PubChem BioAssay.
RORg inh – qHTS for inhibitors of ROR gamma transcriptional activity; Drosophila S2 Gal4-RORgamma UAS-luciferase reporter, 20 h; Nuclear receptor ROR-gamma (Mus musculus), P51450; actives 5.4% (n = 310,000); Potency, µM (doses to about 53.6 µM), inactives show at the highest dose activity change, negative = inhibition, actives largely listed as inhibitors; AID 2551, 2010; also: potency is read from the fitted curve at half-maximal effect; % is scaled to controls: 0 for no effect and ±100 for the full control effect; nearly all actives have a fitted effect of over 60% in size
Target sequence (P51450 whole entry, looked up, the tested form may be a part): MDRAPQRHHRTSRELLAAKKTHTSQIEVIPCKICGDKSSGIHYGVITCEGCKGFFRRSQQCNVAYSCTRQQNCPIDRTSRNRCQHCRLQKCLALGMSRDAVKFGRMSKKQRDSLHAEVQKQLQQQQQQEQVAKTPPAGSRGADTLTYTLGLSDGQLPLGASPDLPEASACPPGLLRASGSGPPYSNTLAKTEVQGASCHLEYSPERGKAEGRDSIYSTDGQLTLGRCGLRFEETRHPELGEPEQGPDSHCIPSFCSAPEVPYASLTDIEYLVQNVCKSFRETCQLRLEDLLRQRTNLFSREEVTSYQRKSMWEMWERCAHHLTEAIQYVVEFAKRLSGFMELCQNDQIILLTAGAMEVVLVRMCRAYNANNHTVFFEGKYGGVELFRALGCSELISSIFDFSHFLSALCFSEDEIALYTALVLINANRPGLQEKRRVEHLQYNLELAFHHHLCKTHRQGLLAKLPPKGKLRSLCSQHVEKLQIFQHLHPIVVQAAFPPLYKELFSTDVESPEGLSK
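In this cell-based reporter format, copper sulfate (700 uM final) drives Gal4–ROR gamma fusion expression from a metallothionein promoter in Drosophila Schneider cells; compounds preincubated 1 hr, reporter read after 20 hr at ambient temperature.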
MCF10A rerep – A quantitative high throughput screen for small molecules that induce DNA re-replication in MCF 10a normal breast cells. MCF 10A DNA re-replication, Hoechst nuclear intensity, 48 h. Potency, µM (highest dose often 46.1 µM), inactives show top-dose activity, positive = re-replication, most hits filed as activators. actives 2.9% (n = 350,000). AID 624296, 2012; also: potency is read from the fitted curve at half-maximal effect; % of control where 0% means no effect; nearly all actives have a fitted effect of over 50% in size
Gal4-VP16 FLuc – VP16 counterscreen qHTS for inhibitors of ROR gamma transcriptional activity. Drosophila S2 Gal4-VP16 UAS-luciferase, luminescence, 20 h. Potency, µM (highest dose often 53.6 µM), for inactives: top-dose activity, negative = inhibition, usual class: inhibitors. actives 3.5% (n = 310,000);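 also: Gal4-VP16 expression switched on by copper sulfate through the metallothionein promoter; potency is read from the fitted curve at half-maximal effect; % is scaled to controls: 0 for no effect and ±100 for the full control effect; nearly all actives have a fitted effect of over 50% in size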
SW480 rereplic – A quantitative high throughput screen for small molecules that induce DNA re-replication in SW480 colon adenocarcinoma cells | SW480 DNA re-replication, Hoechst DNA content imaging, 48 h | Potency, µM (doses to about 46.1 µM), without a hit: at the highest dose re-replication activation, actives largely listed as activators | actives 1.8% (n = 340,000); also: potency is read from the fitted curve at half-maximal effect; % of control where 0% means no effect; nearly all actives have a fitted effect of over 55% in size
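Hoechst fluorescence of nuclei (405 nm excitation, 500-530 nm emission) measured by plate-scanning imager after 48 hr compound exposure at 37 C; re-replication scored as increased number of nuclei with elevated intensity.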
IL1B secr inh – qHTS for Inhibitors of Inflammasome Signaling: IL-1-beta AlphaLISA Primary Screen; actives 4.7% (n = 360,000); AID 743279, 2014; THP-1 LPS/ATP IL-1B secretion, AlphaLISA, 16 h; active compounds read low; activity change, % at 57.5 µM; in the data active = activity change below about -50%; inconclusive = mostly about -30% to -49%; also: % is scaled to controls: 0 for no effect and ±100 for the full control effect
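THP-1 cells pretreated 1 hr with compounds (up to 57.5 uM final), then stimulated with LPS (250 ng/mL final) plus ATP (1.25 mM final); secreted IL-1B measured by AlphaLISA after 16 hr, decreased signal indicating inhibition.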
Starred values were filed as active, the others as inactive; u = inconclusive; x = no result shown; [ ] = another dose, or the depositor's remark. This is a sample that favours compounds with a hit; in the whole collection about 11% have one here. Unless noted, calls follow the shape of the dose curve; as a rule, active = well fitted curve in the direction sought with a large enough effect; inconclusive = small, poorly fitted or top-dose-only effect, or another doubt; inactive = no such curve, though single readings can be large; an effect the other way counts as inactive or inconclusive.

SMILES | RORg inh | MCF10A rerep | Gal4-VP16 FLuc | SW480 rereplic | IL1B secr inh
Cc1cc(C(=O)N/N=C/c2ccc(C)s2)n[nH]1 | -7% | 0% | -9% | -7% | -9
NC(=S)NN=Cc1ccc(-c2ccc(S(=O)(=O)Nc3ncccn3)cc2)o1 | x | -6% | x | 2% | 19
O=C(C1CCN(S(=O)(=O)c2cccc3nsnc23)CC1)N1CCc2ccccc21 | 30% | u | -3% | 2% | -1
C=CCNc1ncnc2c1[nH]c1ccccc12 | 38% | 5% | u | -1% | -54*
CCCCN(CCCC)C1=Nc2ccccc2N/C1=C(/C#N)C(=O)OCC | -26% | u | -28% | u | -7
O=C(N/N=C/c1cccs1)c1ccccn1 | 14µM* | 0% | u | -5% | -25
COC(=O)c1ccc(CSc2ncnc3sc(C)c(C)c23)o1 | 18µM* | 15% | u | -1% | 14
CN(CC(=O)Nc1cccc(S(=O)(=O)N2CCCC2)c1)CC(=O)Nc1ccc(F)c(F)c1F | x | 0% | x | 2% | 14
Cc1ccc(NC(=O)CN(C)C(=O)Cn2ncc(Cl)c(Cl)c2=O)cc1 | 16% | 3.3µM* | -9% | u | -105*
CCN(CC(=O)Nc1cc(Cl)ccc1C)C(=O)CSCc1c(C)noc1C | x | 9% | x | 6.5µM* | -4
O=C(CCC(=O)OCCOc1ccccc1)OCCOc1ccccc1 | x | x | x | x | 0
COc1ccc([C@@H]2CC(=O)c3c(O)cc(O[C@@H]4O[C@H](CO)[C@@H](O)[C@H](O)[C@H]4OC4O[C@@H](C)[C@H](O)[C@@H](O)[C@H]4O)cc3O2)cc1O (some centres undefined) | 0% | x | -1% | x | x
CCNC(=S)N/N=C/c1ccc(-c2ccccc2)o1 | 0.32µM* | u | 1.4µM* | 15% | -14
O=C(N/N=C/C(Br)=C/c1ccccc1)NC1CCCCC1 | u | u | u | u | -94*
CCC(C)N(C(=O)CSc1nnc2ccccn12)C1CCS(=O)(=O)C1 (centres undefined) | x | u | x | u | -4
Cc1ccnc(NC(c2ccsc2)c2ccc3ccc(C)nc3c2O)c1 (centres undefined) | 5µM* | u | u | u | -84*
NC(=O)CC(NC(=O)c1ccccc1)c1ccc(N2CCC(N3CCCC3)CC2)c([N+](=O)[O-])c1 (centres undefined) | -6% | 8% | 1% | -5% | 19
CC1(Cc2cccc(C#N)c2)C(=O)Nc2c(Cl)cccc21 (centres undefined) | x | x | x | x | -5
C/C=C/c1cccc(-c2nc(C(=O)N3CCN(C)CC3)cc3c2[C@@H](CCO)N(C(=O)NC(C)C)C3)c1 | x | x | x | x | -10
Cc1ccc(N2CN(CCC3=CCCCC3)CNC2=S)cc1 | 0.56µM* | 2% | 6.3µM* | -12% | 0
COc1ccc(OC2C=CC(c3ccccc3)OC2CO)c(C(C)(C)C)c1 (centres undefined) | -21%[10 µM] | x | -8%[10 µM] | x | x
O=C(c1ccc2c(=O)n(-c3ccccc3)c(=S)[nH]c2c1)N1CCCCC1 | 8.9µM* | u | 3.2µM* | -3% | 11
O=C(N/N=C/c1cccs1)c1ccc2ccccc2c1 | 4µM* | 23µM* | 5.6µM* | u | -19
Cc1cc(N/N=C/c2ccc(O)cc2)c2cccc(C)c2n1 | u | u | 18µM* | u | u
COc1cccc(CN2CC(C(=O)NCCc3nccs3)CCC2=O)c1 (centres undefined) | x | x | x | x | 0
COc1ccc2oc(=O)cc(CN3CCN(Cc4ccc(OC)c(OC)c4OC)CC3)c2c1 | 8% | 12% | 5% | 5% | -54*
CS(=O)(=O)c1ccc2nc(NC(=O)CCS(=O)(=O)c3ccccc3)sc2c1 | 18µM* | 3.3µM* | u | 3.7µM* | -93*
O=C(Nc1cccc(NC(=S)NC(=O)c2cccs2)c1)c1ccccc1 | 10µM* | 7% | u | -4% | -6
CCOc1ccc(CCN2CN(C3CCCCC3)CNC2=S)cc1OCC | 2.8µM* | 2% | 8.9µM* | 2% | 22
COc1ccccc1NS(=O)(=O)c1cc(C(=O)N2CCCC2)ccc1F | x | -3% | x | 13% | 14
